Reference: the supplement of paper PMC11732987, “Enantioselective OTUD7B fragment discovery through chemoproteomics screening and high-throughput optimisation” (Communications Chemistry, 2025)

Target: USP10 (UniProt Q14694)
Assay: log2 ratio of Biotin-Ahx-Ub-VS probe labelling (fragment/DMSO); higher = less target engagement (more negative = stronger competition), active = hit call of the paper (q ≤ 0.05, log2 ratio ≤ -1)
Details: compound concentration: 200 uM; treatment time: 3 h
Summary of the method: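 Global-median-normalised Spectronaut label-free quantities were compared by unpaired t-test, and values are average log2 ratios of fragment over vehicle. Only proteins with ≥2 unique peptides were used. HEK293T lysate (495 µg per sample) was treated in triplicate with fragment at 200 µM or vehicle for 3 h and then with Biotin-Ahx-Ub-VS at 0.5 µM final for 1 h. Labelled DUBs were then NeutrAvidin-enriched, digested with LysC and trypsin, and run by diaPASEF LC-MS/MS.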

Chain of USP10 (Q14694 whole entry, the tested form may be a part): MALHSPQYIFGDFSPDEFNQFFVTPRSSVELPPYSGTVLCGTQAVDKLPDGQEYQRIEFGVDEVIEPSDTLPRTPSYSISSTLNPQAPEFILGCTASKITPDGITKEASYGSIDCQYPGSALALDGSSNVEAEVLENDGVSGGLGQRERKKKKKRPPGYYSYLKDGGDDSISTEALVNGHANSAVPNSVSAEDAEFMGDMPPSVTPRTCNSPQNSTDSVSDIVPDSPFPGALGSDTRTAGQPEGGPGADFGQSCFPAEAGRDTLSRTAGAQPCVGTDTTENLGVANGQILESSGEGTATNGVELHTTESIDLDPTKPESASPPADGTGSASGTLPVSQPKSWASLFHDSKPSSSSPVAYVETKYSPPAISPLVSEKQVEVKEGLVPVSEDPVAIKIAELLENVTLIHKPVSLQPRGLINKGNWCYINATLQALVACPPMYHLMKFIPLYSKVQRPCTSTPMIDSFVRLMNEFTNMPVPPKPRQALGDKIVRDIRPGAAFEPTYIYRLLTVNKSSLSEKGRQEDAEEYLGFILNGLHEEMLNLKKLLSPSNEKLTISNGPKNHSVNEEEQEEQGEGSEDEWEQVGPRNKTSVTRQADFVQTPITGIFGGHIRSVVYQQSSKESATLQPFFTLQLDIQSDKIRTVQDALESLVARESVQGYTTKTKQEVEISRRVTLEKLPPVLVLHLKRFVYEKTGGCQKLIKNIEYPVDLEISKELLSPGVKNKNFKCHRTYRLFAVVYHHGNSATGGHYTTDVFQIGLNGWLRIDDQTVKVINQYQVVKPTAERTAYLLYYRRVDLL

log2 ratio of Biotin-Ahx-Ub-VS probe labelling, inactive:
Cl.O=C(CCl)N1CCC(n2nc3ccccc3n2)CC1 -0.135
Cc1cccc(C)c1NC(=O)CCl -0.108
CCN(C(=O)CCl)C1CCS(=O)(=O)C1 (stereo not given) -0.169
Cl.O=C(CCl)N[C@H]1C[C@@H](n2cccn2)C1 0.0484
Cc1ccc2nnc(CNC(=O)CCl)n2c1 -0.0942
O=C(CCl)Nc1ccc(N2CCCC2=O)cc1 -0.0139
Cl.O=C(CCl)NCc1ccnc(Oc2ccccc2F)c1 -0.187
O=C(CCl)N1CCC(S(=O)(=O)c2ccc(F)cc2)CC1 -0.175
Cl.O=C(CCl)N1CCn2ncc(O)c2C1 -0.00467
Cc1cccc(NC(=O)CCl)c1C -0.292
CCN(C(=O)CCl)C1CCCCC1 -0.185
O=C(CCl)NC1(c2ccc3c(c2)OCCO3)CCCC1 -0.203
O=C(CCl)N1CCN(C(=O)Nc2ccccc2)CC1 -0.135
O=C(CCl)NC(Cn1ccccc1=O)c1ccccc1 (stereo not given) -0.0324
CC1CCc2onc(CNC(=O)CCl)c2C1 (stereo not given) -0.0579
O=C(CCl)N1CCCCCC1c1ncon1 (stereo not given) -0.0372
Cc1cccc(N(CCC#N)C(=O)CCl)c1C -0.0111
O=C(CCl)Nc1ccccc1C(F)(F)F -0.0659
Cc1ccccc1OCC(=O)N1CCN(C(=O)CCl)CC1 -0.173
CN(C)C(=O)c1ccc(CNC(=O)CCl)cc1 -0.0496
